# From PubChem BioAssay AID463173 (ICCB-Longwood Screening Facility, Harvard Medical School, 2010)
# The campaign covered roughly 52,000 compounds. About 1,700 (3.3%) were called active. The sample as a whole holds a higher share of actives than the screen did. Values without a mark were called inactive. Rule as the data show it: active = survival mostly below about 52% (no sharp cut-off); inactive = mostly above about 56%.
# Test system: Wild type
# Assay: growth inhibition of S. aureus wild type versus tarO mutant, primary screen, teichoic acid synthesis inhibitors, RN4220, OD600 (AID 463173)
# Settings: S. aureus RN4220 wild type/DeltatarO growth, OD600, 18 h, stronger effect = lower value, screened at 18.75 µg/mL (by protocol)
row,Structure (SMILES),survival
1,CCC(=O)N1CCc2cc(Br)cc(S(=O)(=O)CCC(=O)NCCc3cccc(C)c3)c21,45%
2,Cc1ccc(-c2cn3c(n2)sc2cc(C(=O)NCCCN4CCCCCC4)ccc23)cc1,-1% (active)
3,Cc1c(CC(=O)NCCc2ccccc2)c(=O)oc2c(C)c3occ(C(C)(C)C)c3cc12,84%
4,Cc1ccc(Cl)cc1N1CCN(C(=O)C2CCN(S(=O)(=O)c3ccc4c(c3)oc(=O)n4C)CC2)CC1,66%
5,Cc1ccc2nc(/C(C#N)=C/c3ccccc3F)[nH]c2c1,46%
6,COc1ccc(N2CCN(c3oc(/C=C/c4ccccc4OC)nc3C#N)CC2)cc1,86%
7,CCn1c2ccccc2c2cc(CN3CCN(Cc4cc(OC)c(O)c(OC)c4)CC3)ccc21,54%
8,CCOCCCNC(=O)c1ccc(-c2nc(CS(=O)(=O)c3ccccc3)c(C)o2)cc1,87%
9,Cc1ccc(NS(=O)(=O)c2ccc3nc(-c4ccccc4)[nH]c3c2)c(Cl)c1,60%
10,O=C(Nc1c(C(=O)N2CCN(c3ccc(F)cc3)CC2)oc2ccccc12)c1ccco1,88%
11,Cc1ccc(C)c(NC(=O)CCNS(=O)(=O)c2ccc3c(c2)CCCC(=O)N3)c1,-6% (active)
12,Cc1cc(C)c(NC(=O)c2oc3c(c2C)-c2[nH]ncc2CC3)c(C)c1,81%
13,Cc1ccc(NC(=O)Cn2ccn(-c3ccc(F)c(F)c3)c(=O)c2=O)cc1C,78%
14,COc1ccc2nc(N(Cc3cccnc3)C(=O)c3ccco3)sc2c1,70%
15,CCc1cccc(NC(=O)CCNS(=O)(=O)c2ccc3c(c2)CCN3C(C)=O)c1,76%
16,Cc1ccc(CN2CCC(CNC(=O)c3cnn(-c4ccccc4)c3C3CCN(C(=O)OC(C)(C)C)CC3)CC2)cc1,73%
17,COc1cccc(CNC(=O)CCn2c(=O)c3cccn3c3cccnc32)c1,87%
18,COc1cccc(CNC(=O)CCn2nc(C)c3c(C)n(-c4ccccc4)nc3c2=O)c1,82%
19,O=C(NCc1ccccc1)c1ccc2c(c1)nc1n2CCOC1,82%
20,CCN(C(=O)c1cc2c(=O)oc3ccccc3c2s1)c1cccc(C(F)(F)F)c1,131%
21,CC(=O)N1CCCc2cc(S(=O)(=O)N(C)CC(=O)Nc3cccc(Cl)c3C)ccc21,68%
22,CCCCN(C)CCCNC(=O)c1cc(-c2cccnc2)nc2ccccc12,77%
23,Cc1ccc(-c2noc(-c3ccc(N4CCN(C)CC4)c([N+](=O)[O-])c3)n2)cc1,85%
24,O=C(CCc1ccccc1)NC1CC(=O)N(c2cccc(F)c2)C1 (configuration not stated),81%
25,CN(C)CCCNc1cc(N2CCN(C3CCCCC3)CC2)c2noc3c2c1C(=O)c1ccccc1-3,72%

row,Structure (SMILES),survival
1,Cc1ccc(-n2cc(-c3ccccc3)c3c(N4CCCCC4)ncnc32)cc1,80%
2,Cc1ccc2c(c1C)NC(=O)CC2c1ccc(Cl)cc1Cl (configuration not stated),1% (active)
3,CCc1c(CN2CCN(c3ccccc3F)CC2)csc1C,52%
4,O=C(Nc1ccc(C(=O)N2CCN(c3ccccc3)CC2)cc1)c1nsc2ccccc12,-3% (active)
5,CCOc1ccc(-n2c(SCc3nc(-c4ccccc4C)no3)nnc2-c2ccccc2)cc1,84%
6,Cc1ccc(NCc2cccn2-c2nnc(N3CCCCCC3)s2)cc1,77%
7,CCCN(CCC)CCCNC(=O)c1cc2c(-c3ccc(Cl)cc3)nn(C)c2s1,95%
8,CSc1cccc(Nc2cc(C(=O)NC3CCCCC3)c3ccccc3n2)c1,142%
9,COc1ccccc1C(=O)NC(=O)Nc1ccc(-c2cc(C(F)(F)F)nn2-c2ccccc2)cc1,5% (active)
10,Cc1cccc(OC(=O)c2snnc2C)c1C,80%
11,O=C(CSc1nc2ccsc2c(=O)n1-c1ccc(Br)cc1)NCc1ccccc1,80%
12,Cc1cccc(CNC(=O)c2cnc3sc(N4CCOCC4)nn3c2=O)c1,119%
13,CSc1ccc(-c2nc3cccc(C)n3c2Nc2ccc(Cl)cc2)cc1,101%
14,COc1cccc(NC(=O)CCc2nnc3n(Cc4ccccc4Cl)c(=O)c4ccccc4n23)c1,84%
15,CCc1ccc(C(=O)CC2(O)C(=O)N(Cc3ccc(C)cc3)c3ccccc32)cc1 (configuration not stated),48%
16,COc1ccc(CCNC(=O)C(=O)NCC(c2ccc3c(c2)OCO3)N2CCOCC2)cc1OC (configuration not stated),73%
17,CCCN1C(C(=O)c2ccccc2)=C(OC(=O)COc2ccc(C)cc2)c2ccccc2S1(=O)=O,25%
18,CCNC(=O)c1c(NC(=O)c2cc(=O)c3ccc(C)c(C)c3o2)sc2c1CCCC2,85%
19,Cc1cc(Nc2ccc(C(=O)O)c(O)c2)n2ncnc2n1,72%
20,Cc1ccc2nc(Nc3ccc(Br)cc3)nc(-c3ccccc3)c2c1,56%
21,O=C(c1cccs1)c1cn(CCOc2ccccc2Cl)c2ccccc12,80%
22,O=C(c1ccccc1)N1CCCC(c2nc3c(nnn3Cc3ccc(F)cc3F)c(=O)[nH]2)C1 (configuration not stated),104%
23,Cc1ccc(C(=O)Nc2c(C(=O)NC(C)(C)C)oc3ccccc23)cc1,0% (active)
24,COc1ccc(CNc2nc(-c3ccc(OC)cc3)cc(C(F)(F)F)n2)cc1,-5% (active)
25,Cc1ccccc1Cn1nnc2sc3c(c2c1=O)CCCC3,0% (active)

row,Structure (SMILES),survival
1,COc1cc(C2CC(=O)N(Cc3ccc(F)cc3)c3ccccc3S2)cc(OC)c1OC (configuration not stated),72%
2,CCc1cccc(NC(=O)Cn2c(=O)n(CCc3ccc(OC)c(OC)c3)c(=O)c3ccccc32)c1,124%
3,Cc1ccc(S(=O)(=O)C2(C(=O)Nc3ccc(C)c(Cl)c3)CC2)cc1,4% (active)
4,Cc1cc2c(cc1S(=O)(=O)N(C)CC(=O)Nc1ccc(C#N)cc1)OCC(=O)N2,64%
5,CN(c1ncnc2onc(-c3cccc(Cl)c3)c12)C1CCCCC1,-1% (active)
6,CN(C)c1ccc(NC(=O)CN2C(=O)c3ccccc3Sc3ccc(C(=O)N4CCCC4)cc32)cc1,-4% (active)
7,Cc1ccc(-c2nn(-c3ccc(F)cc3F)c3c2cnc2ccc(F)cc23)cc1,65%
8,CC(=O)c1cc2c(cc1N/C(=N/S(=O)(=O)c1ccc(Br)cc1)c1ccccc1)OCO2,69%
9,COc1cccc(C(=O)N2c3cc(C)ccc3C(C)(c3ccccc3)CC2(C)C)c1 (configuration not stated),1% (active)
10,CC1CCN(S(=O)(=O)c2ccc3c(c2)c(=O)c(C(=O)N2CCN(c4cccc(Cl)c4)CC2)cn3C)CC1,94%
11,CCOc1ccc(NC(=O)N2CCC(CN3CCC(C)CC3)CC2)cc1,127%
12,Fc1ccccc1Cn1c(-c2ccccc2)nc2ccccc21,1% (active)
13,CCCc1nc2sc3c(N4CCCCC4)ncnc3c2c2c1CCCC2,13% (active)
14,Fc1cccc(-c2nnn3c2nc(NC2CCCCC2)c2ccccc23)c1,85%
15,CCC(=O)n1c2c(c3ccccc31)Nc1ccccc1N2,105%
16,CCc1nnc(SC(CC)C(=O)NCCOC)c2cc3occc3n12 (configuration not stated),105%
17,CCc1ccccc1NS(=O)(=O)c1ccc2c(c1)CCN2C(=O)C1CC1,72%
18,CCCS(=O)(=O)Nc1cc2c(cc1NCc1ccccc1)n(C)c(=O)n2C,82%
19,CCCCN(CC)C(=O)CSc1c2c(nc3ccc(Cl)cc13)CCCC2,-2% (active)
20,COc1ccc2c(c1)-c1nc(NC(=O)c3ccc(Cl)cc3)sc1CC2,93%
21,CC(C)(C)c1ccc(C(=O)NCC(c2ccco2)S(=O)(=O)c2ccccc2)cc1 (configuration not stated),70%
22,CCOC(=O)c1cc(-c2ccccc2)n(CC(=O)NC2CCC(C)CC2)c1C (configuration not stated),81%
23,Cc1ccc(NC(=O)COCc2cc(-c3cccs3)on2)cc1Cl,65%
24,COc1cccc(-c2nc(CS(=O)CC(=O)N3CCN(c4cccc(C(F)(F)F)c4)CC3)c(C)o2)c1 (configuration not stated),-2% (active)
25,Cc1ccc(SCc2nc(-c3ccc(C(=O)NCCc4ccc(Cl)cc4)cc3)oc2C)cc1,-4% (active)

row,Structure (SMILES),survival
1,CCn1cc(C(=O)N2CCN(c3cc(Cl)ccc3C)CC2)c(=O)c2cc(S(=O)(=O)N3CCOCC3)ccc21,86%
2,CCC(=O)Nc1ccc(CC)cc1-c1nc2ccccc2n(CC(=O)c2ccc(OC)cc2)c1=O,74%
3,CCN1CCN(CC2CCCCC2)CC1,102%
4,Cc1ccccc1OCCCCn1c(CCNC(=O)C(C)(C)C)nc2ccccc21,65%
5,COc1ccc(OC)c(Nc2nc3ccccc3n3c(C)nnc23)c1,83%
6,COc1ccc(N2CCN(C(=O)c3cccc(NC(=O)c4nsc5ccccc45)c3)CC2)cc1,131%
7,Nc1ncc(S(=O)(=O)Nc2ccc(OC(F)(F)F)cc2)cn1,63%
8,COc1ccc(-n2ccnc(NCc3ccccc3OC)c2=O)cc1,85%
9,Cn1ncc2c(N3CCN(c4ccccc4Cl)CC3)ncnc21,127%
10,O=C(O)CCC(=O)NC(c1ccccc1)c1ccccc1,108%
11,Cc1ccc(C(=O)c2oc3ccccc3c2NC(=O)c2nc(S(C)(=O)=O)ncc2Cl)cc1F,83%
12,CCCn1c2ccccc2c2cnn(CC(=O)NCCCOC(C)C)c(=O)c21,-6% (active)
13,O=C(Nc1ccccc1O)c1cccc(S(=O)(=O)Nc2ccccc2O)c1,108%
14,COc1ccc(C(C)NC(=O)CN(c2cc(OC)ccc2OC)S(=O)(=O)c2ccccc2)cc1 (configuration not stated),76%
15,COc1ccc(CCNC(=O)c2c[nH]n3c(=O)c(Cc4ccccc4Cl)c(C)nc23)cc1OC,0% (active)
16,CCCCN(C(=O)c1cccs1)c1nnc(-c2cc(OC)cc(OC)c2)s1,116%
17,CCCNC(=O)Cn1nc(-c2ccc(F)cc2)c2cnc3ccc(F)cc3c21,82%
18,O=C(NCc1ccc(F)cc1)c1c2c(nc3ccccc13)C(=O)N(C1CCCCC1)C2,99%
19,CCOC(=O)N1CCC(NC(=O)c2c(C)nn(-c3cccc(C)c3)c2-n2cccc2)CC1,85%
20,CCCNC(=O)c1c(NC(=O)c2ccccc2)sc2c1CCC(C(C)(C)C)C2 (configuration not stated),2% (active)
21,CCn1c(SCC#N)nnc1-c1ccc(S(=O)(=O)N2CCCC2)cc1,100%
22,CCCCNC(=O)CN1CCN(c2ccc(NC(=O)c3ccc(OC)cc3)cc2C(=O)O)CC1,80%
